Screens: PubChem BioAssay, National Center for Advancing Translational Sciences (NCATS)
Only some compounds are listed: those with a hit (about 3.3% of all), similar ones and a draw of the others.
Giardia FBPA inh-1: Giardia lamblia aldolase inhibition; Potency, µM (top dose mostly 59.6 µM), inactives show at the highest dose activity, negative = inhibition, hits mostly inhibitors; purified Giardia FBPA; 290,000 compounds, 0.71% hits; note: nearly all actives have a fitted effect of over 55% in size
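Giardia FBPA (40 nM reagent) was preincubated 10 min at RT with compound (up to 57.5 uM final), then substrate plus GAPDH/TPI/NAD/arsenate coupling system with diaphorase/resazurin was added; resorufin fluorescence (525/598 nm) was read after 20 min.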
Sm TGR inh: inhibitors of Schistosoma mansoni thioredoxin glutathione reductase | 360,000 compounds, 3% hits | Potency, µM (highest dose often 114 µM), for the others: at the highest dose activity change, negative = inhibition, most hits filed as inhibitors | purified TGR, DTNB reduction, TNB absorbance 405 nm | Q962Y6; note: nearly all actives have a fitted effect of over 60% in size
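First, TGR (20 nM dispensed) and NADPH were mixed with compound. Second, a 15 min room-temperature incubation followed. Third, further NADPH and then DTNB were added to start the reaction. Finally, TNB absorbance was monitored kinetically.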
TbPYK inhibitor: inhibitors of Trypanosoma brucei pyruvate kinase | AID 624173 | Potency, µM (top dose mostly 76.8 µM), for inactives: at the top dose activity, negative = inhibition, usual class: inhibitors | 410,000 compounds, 0.12% hits | TbPYK enzyme, Kinase-Glo Plus ATP luminescence, 45 min; note: nearly all actives have a fitted effect of over 50% in size
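Enzyme and substrate buffer are dispensed first and compound is pin-transferred. ADP at 130 uM final then starts the reaction, which runs 45 min at room temperature. Detection reagent is added for 10 min before luminescence is imaged.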
LmPK inh: inhibitors of Leishmania mexicana pyruvate kinase | Q27686 | purified LmPK, Kinase-Glo ATP luminescence, 1 h | Potency, µM (doses to about 57.5 µM), for inactives: top-dose activity change, negative = inhibition, most hits filed as inhibitors | 290,000 compounds, 0.37% hits | AID 1721
Target sequence (Q27686 whole entry, looked up): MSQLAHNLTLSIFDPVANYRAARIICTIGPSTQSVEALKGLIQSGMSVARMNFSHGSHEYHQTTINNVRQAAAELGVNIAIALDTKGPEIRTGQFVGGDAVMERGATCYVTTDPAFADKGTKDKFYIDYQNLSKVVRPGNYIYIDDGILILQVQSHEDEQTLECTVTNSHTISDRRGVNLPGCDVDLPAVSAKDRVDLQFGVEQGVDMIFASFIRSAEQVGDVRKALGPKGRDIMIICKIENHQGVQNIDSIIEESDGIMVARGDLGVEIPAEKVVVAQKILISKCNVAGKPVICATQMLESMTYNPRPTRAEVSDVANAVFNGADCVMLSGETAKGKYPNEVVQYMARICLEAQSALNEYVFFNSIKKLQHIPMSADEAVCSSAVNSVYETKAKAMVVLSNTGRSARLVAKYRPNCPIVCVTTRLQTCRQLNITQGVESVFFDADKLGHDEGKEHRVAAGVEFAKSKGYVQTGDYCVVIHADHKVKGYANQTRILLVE
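Purified LmPK (0.1 nM) converted ADP (0.1 mM) to ATP with PEP (0.5 mM) in imidazole buffer pH 7.2 with KCl and MgCl2, 1 h at room temperature. ATP was read by Kinase-Glo luminescence; data normalized to uninhibited and no-enzyme controls.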
RE007 growth inh: less growth of the S. pombe RE007 Vpr strain; AID 651644; S. pombe RE007 Vpr strain, BacTiter-Glo ATP luminescence, 24 h; 360,000 compounds, 0.21% hits; Potency, µM (top dose mostly 92.2 µM), without a hit: at the highest dose activity change, negative = less growth, actives largely listed as inhibitors; active = well fitted falling curve with a large enough effect; inconclusive = small, poorly fitted or top-dose-only effect; inactive = no such curve, though single readings can be large or run the other way; note: nearly all actives have a fitted effect of over 50% in size
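Fission yeast strain RE007, carrying one chromosomally integrated HIV-1 vpr copy, was seeded at OD 0.01 in PMG+AL medium with 23 nL pinned compound. After 24 h at 30 °C and 99% humidity, viability was read by BacTiter-Glo luminescence.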
Giardia growth: Giardia lamblia growth inhibition | shares compounds with Giardia FBPA inh-1 | Giardia lamblia trophozoite growth inhibition | Potency, µM (titrated, usually from 57.5 µM), inactives show at the highest dose activity change, negative = inhibition, most hits filed as inhibitors | 1,500 compounds, 5% hits | AID 2785;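 note: trophozoites exposed to compound for 48 h at 37 °C; nearly all actives have a fitted effect of over 70% in size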
Mammal cell tox: toxic to mammalian cells in Giardia aldolase counter-screen | Potency, µM (top dose mostly 57.5 µM), without a hit: top-dose viability change, negative = toxicity, actives largely listed as inhibitors | shares compounds with Giardia FBPA inh-1 | mammalian cell viability counter-screen, qHTS | 1,500 compounds, 4% hits;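 note: Chinese hamster ovary cells used as mammalian cytotoxicity surrogate; viability measured as cellular ATP by luminescence; compound exposure lasted 48 h before reading; nearly all actives have a fitted effect of over 60% in size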
Giardia FBPA inh-2: confirmation of Giardia fructose-bisphosphate aldolase inhibitors. shares compounds with Giardia FBPA inh-1. purified Giardia aldolase enzyme activity, qHTS. Potency, µM (highest dose often 57.5 µM), without a hit: at the top dose activity change, negative = inhibition, hits mostly inhibitors. 1,500 compounds, 5% hits. AID 2787; note: nearly all actives have a fitted effect of over 45% in size
Rabbit aldolase: rabbit FBP aldolase inhibition by Giardia aldolase hits; shares compounds with Giardia FBPA inh-1; Rabbit muscle FBPA enzyme inhibition, selectivity counter-screen; Potency, µM (top dose mostly 57.5 µM), without a hit: at the highest dose activity, negative = inhibition, hits mostly inhibitors; 1,500 compounds, 4% hits; AID 2794; note: nearly all actives have a fitted effect of over 60% in size
GAPDH coupling: counter-screen for Giardia aldolase inhibitors: GAPDH coupling enzyme. AID 2795. shares compounds with Giardia FBPA inh-1. 1,500 compounds, 6% hits. Potency, µM (doses to about 57.5 µM), for inactives: top-dose activity change, negative = inhibition, hits mostly inhibitors. GAPDH coupling enzyme counterscreen, biochemical, qHTS; note: nearly all actives have a fitted effect of over 55% in size
* = called active by the depositor; [ ] = remark or other dose. Unless noted, calls come from the whole dose curve; as a rule, active = well fitted curve in the direction sought with a large enough effect; inconclusive = small, poorly fitted or top-dose-only effect, or another doubt; inactive = no such curve, though single readings can be large; an effect the other way counts as inactive or inconclusive. % is set by controls: 0 for no effect and ±100 for the full control effect; potency is the fitted concentration of half-maximal effect.

Cc1ccc(C2c3c(oc4ccc(Cl)cc4c3=O)C(=O)N2CCCN2CCOCC2)o1 (configuration not stated) was read as Giardia FBPA inh-1 -13.8%, Sm TGR inh inconclusive and LmPK inh 2.1%.
`Cc1ccc(CN2CCN(C(=O)c3ccncc3)CC2)cc1` gave Giardia FBPA inh-1 17.7µM*, Sm TGR inh 0.0%, TbPYK inhibitor 1.1%, LmPK inh -6.4%, RE007 growth inh -20.7%, Giardia growth 2.3%, Mammal cell tox 2.8%, Giardia FBPA inh-2 6.1%, Rabbit aldolase 6.6% and GAPDH coupling 7.1%.
Screening COc1ccc(N2C(=O)CC(n3cnc4ccccc43)C2=O)cc1 (configuration not stated) returned Giardia FBPA inh-1 -0.1%, Sm TGR inh -22.1%, TbPYK inhibitor -5.5%, LmPK inh 16.9% and RE007 growth inh 3.3%.
O=[N+]([O-])c1ccc(C(=S)N2CCN(c3ccc(F)cc3)CC2)cc1 was read as Giardia FBPA inh-1 -8.9%, TbPYK inhibitor -24.9%, LmPK inh -1.8% and RE007 growth inh -18.9%.
`COc1cc(/C=C2\SC(c3ccccc3)=NC2=O)cc(Cl)c1O` gave Giardia FBPA inh-1 5.61µM*, TbPYK inhibitor inconclusive, LmPK inh inconclusive, RE007 growth inh -3.3%, Giardia growth 53.9%, Mammal cell tox 4.7%, Giardia FBPA inh-2 -25.8%, Rabbit aldolase -26.1% and GAPDH coupling 1.7%.
CCN(CC)c1ccc(S(=O)(=O)N2CCOCC2)cc1NC(=O)CN1CCN(Cc2ccccc2)CC1 was read as Giardia FBPA inh-1 19.9µM*, Sm TGR inh 0.3%, TbPYK inhibitor 5.4%, LmPK inh -0.7%, RE007 growth inh -14.0%, Giardia growth -22.3%, Mammal cell tox -8.5%, Giardia FBPA inh-2 -2.6%, Rabbit aldolase -4.9% and GAPDH coupling 5.4%.
`CC(C)(C)C(=O)C1=C(O)C(=O)N(Cc2ccccc2)C1c1ccccc1F` (configuration not stated) gave Giardia FBPA inh-1 12.6%, Sm TGR inh -10.1%, TbPYK inhibitor -13.2%, LmPK inh -0.2% and RE007 growth inh 4.4%.
`COCCNC(=O)CNC(c1ccccc1)c1ccccc1` gave Giardia FBPA inh-1 19.9µM*, Sm TGR inh 1.1%, LmPK inh -10.4%, Giardia growth 11.2%, Mammal cell tox -9.3%, Giardia FBPA inh-2 1.2%, Rabbit aldolase 4.1% and GAPDH coupling 6.9%.
Screening CCOc1ccc(CN2CCNC(=O)C2CC(=O)NCCC2=CCCCC2)cc1 (configuration not stated) returned Giardia FBPA inh-1 -14.9%, Sm TGR inh -26.2%[57.1 µM], TbPYK inhibitor 4.3%, LmPK inh -0.5% and RE007 growth inh 1.1%.
For COc1cccc(-c2nc(CS(=O)CC(=O)N3CCN(c4cccc(C(F)(F)F)c4)CC3)c(C)o2)c1 (configuration not stated) the results were Sm TGR inh inconclusive and TbPYK inhibitor -3.1%.
CN(C)C(=O)c1nc2ccccc2s1 was read as Giardia FBPA inh-1 7.9%, Sm TGR inh -0.9%, TbPYK inhibitor 5.0%, LmPK inh 0.0% and RE007 growth inh 9.1%.
For Cc1ccc(C)n1-c1nc(=S)[nH][nH]1 the results were Giardia FBPA inh-1 17.7µM*, Sm TGR inh -7.3%, TbPYK inhibitor inconclusive, LmPK inh 14.1%, RE007 growth inh -6.1%, Giardia growth -2.7%[10.4 µM], Mammal cell tox -7.8%, Giardia FBPA inh-2 1.6%, Rabbit aldolase -21.8% and GAPDH coupling -21.1%.
O=C(Nc1nnc(-c2ccncc2)o1)c1ccccc1 was read as Giardia FBPA inh-1 15.8µM*, Sm TGR inh 2.6%, TbPYK inhibitor -23.2%, LmPK inh 7.1%, RE007 growth inh 1.6%, Giardia growth 8.91µM*, Mammal cell tox 2.2%, Giardia FBPA inh-2 3.1%, Rabbit aldolase -2.6% and GAPDH coupling -4.4%.
Screening CCNc1nc(C(=O)O)nc(N2CCOCC2)n1 returned Giardia FBPA inh-1 22.3µM*, Sm TGR inh -14.5%, TbPYK inhibitor 2.4%, LmPK inh -4.4%, RE007 growth inh 7.5%, Giardia growth 18.1%[10.4 µM], Mammal cell tox 4.1%, Giardia FBPA inh-2 -4.8%, Rabbit aldolase 1.2% and GAPDH coupling 7.6%.
C=CCOc1ccc(C2=NOC(C(=O)Nc3ccc4c(c3)OCCO4)C2)cc1OC (configuration not stated) was read as Giardia FBPA inh-1 3.2%, Sm TGR inh inconclusive, TbPYK inhibitor 5.1%, LmPK inh 4.6% and RE007 growth inh -23.8%.
For Cc1ccc(C(=O)Nc2nnc(-c3ccncc3)o2)cc1 the results were Giardia FBPA inh-1 14.1µM*, Sm TGR inh -0.4%, TbPYK inhibitor 1.9%, LmPK inh -9.7%, RE007 growth inh 9.4%, Giardia growth -4.9%, Mammal cell tox 12.1%, Giardia FBPA inh-2 13.5%, Rabbit aldolase 4.2% and GAPDH coupling -12.5%.
Screening Cc1ccc(-n2c(-c3ccccc3)n[nH]c2=S)cc1 returned Giardia FBPA inh-1 -0.8%, Sm TGR inh -25.8%, TbPYK inhibitor inconclusive, LmPK inh inconclusive and RE007 growth inh 10.1%.
`N#CCCn1cnc2c(=S)nc[nH]c21` gave Giardia FBPA inh-1 14.1µM*, Sm TGR inh 5.4%, TbPYK inhibitor -7.6%, LmPK inh -4.2%, RE007 growth inh 2.5%, Giardia growth -26.5%, Mammal cell tox -1.5%, Giardia FBPA inh-2 8.2%, Rabbit aldolase 7.1% and GAPDH coupling -12.9%.
